Laboratory results reported in PubChem BioAssay (NCATS).
Inconclusive results are not listed. A call without a number means that no potency is given here. Activity calls are given as the source filed them. Calls follow the shape of the dose curve; as a rule, active = well fitted inhibition curve with a large enough effect; inconclusive = small, poorly fitted or top-dose-only effect; inactive = flat fitted curve, though single readings scatter.

Each compound was assayed against Voltage-gated inwardly rectifying potassium channel KCNH2 (Homo sapiens) (UniProt Q12809) (assay: qHTS Assay for Small Molecule Inhibitors of the Human hERG Channel Activity (AID 588834;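 also: top concentration of the series differs between compounds; lower thallium flux fluorescence means stronger hERG block; nearly all actives have a fitted effect of over 50% in size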)). Conditions: U2OS BacMam hERG, FluxOR thallium flux fluorescence; series mostly up to 46.1 µM.
Chain of Voltage-gated inwardly rectifying potassium channel KCNH2 (Homo sapiens) (Q12809 whole entry, looked up): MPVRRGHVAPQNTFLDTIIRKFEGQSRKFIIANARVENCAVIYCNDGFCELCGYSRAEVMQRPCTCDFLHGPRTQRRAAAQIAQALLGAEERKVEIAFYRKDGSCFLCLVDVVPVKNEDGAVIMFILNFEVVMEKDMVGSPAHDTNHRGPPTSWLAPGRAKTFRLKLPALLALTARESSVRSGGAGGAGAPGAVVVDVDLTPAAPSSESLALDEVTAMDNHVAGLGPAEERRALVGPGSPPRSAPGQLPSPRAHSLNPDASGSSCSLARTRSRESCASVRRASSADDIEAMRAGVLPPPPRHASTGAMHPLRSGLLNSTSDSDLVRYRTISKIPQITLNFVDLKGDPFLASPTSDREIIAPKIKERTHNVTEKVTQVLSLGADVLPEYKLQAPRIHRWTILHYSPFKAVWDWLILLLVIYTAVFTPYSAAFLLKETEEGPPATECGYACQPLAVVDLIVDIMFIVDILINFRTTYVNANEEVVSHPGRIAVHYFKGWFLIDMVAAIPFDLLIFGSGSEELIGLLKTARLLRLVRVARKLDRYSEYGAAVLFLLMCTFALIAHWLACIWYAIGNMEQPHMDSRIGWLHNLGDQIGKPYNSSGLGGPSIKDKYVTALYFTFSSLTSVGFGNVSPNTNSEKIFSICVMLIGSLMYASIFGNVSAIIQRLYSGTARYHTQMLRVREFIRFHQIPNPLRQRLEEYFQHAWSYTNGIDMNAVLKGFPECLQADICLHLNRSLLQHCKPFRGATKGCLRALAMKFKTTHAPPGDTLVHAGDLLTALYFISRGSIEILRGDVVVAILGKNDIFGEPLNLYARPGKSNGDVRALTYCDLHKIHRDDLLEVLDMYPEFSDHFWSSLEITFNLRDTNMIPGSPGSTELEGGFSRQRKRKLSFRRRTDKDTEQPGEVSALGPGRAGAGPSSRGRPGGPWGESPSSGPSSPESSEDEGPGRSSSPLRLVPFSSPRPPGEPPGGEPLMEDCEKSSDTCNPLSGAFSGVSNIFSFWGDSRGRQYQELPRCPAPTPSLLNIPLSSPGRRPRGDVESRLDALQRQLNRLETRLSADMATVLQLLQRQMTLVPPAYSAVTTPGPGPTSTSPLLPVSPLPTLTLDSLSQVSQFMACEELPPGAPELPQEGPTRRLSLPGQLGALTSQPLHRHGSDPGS
Excerpt: NIH Chemical Genomics Center [NCGC]
National Institutes of Environmental Health Sciences [NIEHS]
National Toxicology Program [NTP]
We have developed a 1536-well cell-based assay for quantitative high throughput screening (qHTS) to determine in vitro hERG channel blockage as a measure of cardio toxicity with small molecules. This particular assay uses the U2OS cell line which is derived from human osteosarcoma.
NCGC Assay Protocol Summary:
HERG assay (FluxORTM thallium flux assay) was initially developed by Invitrogen/Molecular Probes, and then miniaturized into 1536-well plate in a homogeneous format by NCGC. This assay measures the activity of potassium channel using thallium dye (FluxOR) flux as surrogate measurement for potassium into the cells with a FDSS-7000 kinetic plate reader (Hamamatsu Corp., Hamamatsu City, Japan). The hERG ion channel is transduced into mammalian cells (U2OS) using a baculovirus (Bacmam) construct harboring the hERG K+ ion channel. So far we screened LOPAC1280 library (Sigma), the NTP collection of 1408 compounds, and the NCGC Pharmaceutical Collection (NPC), in which many well defined HERG blockers are present. The rank order potencies of many of these compounds are similar to that of other HERG assays (membrane potential, Rb+ flux, patch clamp, etc). This quick and homogeneous assay is also found to be sensitive, specific, and robust.
Using the FluxORTM thallium flux assay, the activity of potassium channel using thallium dye (FluxOR) flux as surrogate measurement for potassium into the cells was measured in the U2OS cell line transduced with hERG K+ ion channel using a baculovirus (Bacmam) using Opti-MEM medium (Invitrogen) containing 2% fetal calf serum (FCS, HyCone) following loading buffer addition, compound treatment for around 10 minutes and finally adding stimulation buffer. The assay was performed in black clear Kalypsys 1536-well plates. In the screen, Astemizole was used as positive controls. Library compounds were measured for their ability to cause hERG channel blockage in the cell line, as reflected by a decrease in fluorescence intensity, in a concentration-dependent manner. […] AC50 values were determined from concentration-response data modeled with the standard Hill equation.
qHTS protocol for hERG-U2OS cellular assay
[Step] [Parameter] [Value] [Description]
1. Day 1: Replace medium in 70-80% confluent T225 flask with 2.5 mL of hERG-BacMam virus plus 12.5 mL of phosphate buffered saline (PBS) (corresponding roughly to a multiplicity of infection ratio of 100 virus particles/cell)
2. Incubation: 4 hrs @ room Temperature in Dark
3. Reagent; Remove virus; wash once with 25 ml DPBS
4. Reagent; 35 ml culture medium
5. Incubation; 37 °C overnight
6. Day2: Reagent; 3 uL; 2000 U2OS cells/well
7. Time; 4 hr; 37 °C incubation
8. Loading buffer; 1 uL; 0.7X;
9. Incubation: 1hr @ RT in Dark.
12. Time; 10min; 37 °C incubation
13. Read fluorescence Intensity on FDSS for 10 Sec with 1 sec interval
14. Reagent; 1 uL; stimulation buffer
15. Read fluorescence Intensity on FDSS for 2 min with 1 sec interval
16. Detection; Fluorescence Intensity; FDSS
In the case of `O=C(O)c1cc(=O)c2ccccc2o1`, the Potency was “inactive”. With `O=C(O)Cc1ccc(CCNS(=O)(=O)c2ccc(Cl)cc2)cc1` the Potency was “inactive”. `Nc1c2c(nc3c1CCC3)CCCC2` was tested, and the Potency was “inactive”. With `CC(=O)SC[C@@H](Cc1ccccc1)C(=O)NCC(=O)OCc1ccccc1` the Potency was “inactive”. In the case of `CN1CCN(C(=O)C2CCCCC2)CC1`, the Potency was “inactive”. `CC(=O)Oc1cccc(C)c1` was tested, and the Potency was “inactive”. With `CCCCCC(C)N` (stereo not given) the Potency was “inactive”. For `COc1ccc2cc(CCC(C)=O)ccc2c1`, the Potency was “inactive”. `Cc1ccc2c(c1)c1c3n2CCNC3CCC1` (stereo not given) was tested, and the Potency was “inactive”. With `COc1ccccc1OCC(O)CO` (stereo not given) the Potency was “inactive”. In the case of `CN[C@@H]1[C@H](O)[C@H](NC)[C@H]2O[C@@]3(O)C(=O)C[C@@H](C)O[C@H]3O[C@@H]2[C@H]1O`, the Potency was “inactive”. With `O[C@@H]1CO[C@H]2[C@@H]1OC[C@@H]2O` the Potency was “inactive”. `CCOc1cc(NC(C)=O)ccc1C(=O)OC` was tested, and the Potency was “inactive”. `CCN1CC(CCN2CCOCC2)C(c2ccccc2)(c2ccccc2)C1=O` (stereo not given) was tested, and the Potency was “inactive”. `CCCNC(C)C(=O)Nc1c(C)csc1C(=O)OC` (stereo not given) was tested, and the Potency was “inactive”. With `COc1ccc(NS(=O)(=O)c2ccc(N)cc2)nn1` the Potency was “inactive”. `O=C(NCCCN1CCOCC1)c1ccc(Cl)cc1` was tested, and the Potency was “inactive”. `C[N+](C)(C)CC(O)CC(=O)[O-]` (stereo not given) was tested, and the Potency was “inactive”. With `Cc1ccccc1N=Nc1ccc(N=Nc2c(O)ccc3ccccc23)c(C)c1` the Potency was “inactive”. For `Cc1c(N(C)C)c(=O)n(-c2ccccc2)n1C`, the Potency was “inactive”. For `C[N+]1(C)CCCC(OC(=O)C(O)(c2ccccc2)c2ccccc2)C1` (stereo not given), the Potency was “inactive”. With `CC(CSC(=O)c1ccccc1)C(=O)N1C[C@@H](Sc2ccccc2)C[C@H]1C(=O)O` (stereo not given in full) the Potency was “inactive”. In the case of `O=C(O)/C=C/c1ccc(Cn2ccnc2)cc1`, the Potency was “inactive”. For `CC(C)C[C@@H](N)C(=O)O`, the Potency was “inactive”. In the case of `NC(=O)c1ccc([N+](=O)[O-])cc1Cl`, the Potency was “inactive”. In the case of `Cc1ccc(S(=O)(=O)NC(=O)NC2CCCCC2)cc1`, the Potency was “inactive”. With `CC(=O)N(CC(O)CO)c1c(I)c(C(=O)NCC(O)CO)c(I)c(C(=O)NCC(O)CO)c1I` (stereo not given) the Potency was “inactive”. In the case of `O=C1CC[C@@H](C(=O)O)N1`, the Potency was “inactive”. `C/C=C/C(=O)N(CC)c1ccccc1C` was tested, and the Potency was “inactive”. With `CC1(c2ccccc2)OC(C(=O)O)=CC1=O` (stereo not given) the Potency was “inactive”. In the case of `C[C@@H]1O[C@@H](OC[C@H]2O[C@@H](Oc3c(-c4ccc(O)c(O)c4)oc4cc(O)cc(O)c4c3=O)[C@H](O)[C@@H](O)[C@@H]2O)[C@H](O)[C@H](O)[C@H]1O`, the Potency was “inactive”. `CC(C)(C)C(=O)OCOC(=O)[C@@H]1N2C(=O)[C@@H](NC(=O)[C@H](N)c3ccccc3)[C@H]2SC1(C)C` was tested, and the Potency was “inactive”. `CCCCOC(=O)c1ccc(N)cc1` was tested, and the Potency was “inactive”. `Cc1cc(NC(=O)C2=C(O)c3ccccc3S(=O)(=O)N2C)no1` was tested, and the Potency was “inactive”. With `COc1nccnc1NS(=O)(=O)c1ccc(N)cc1` the Potency was “inactive”. In the case of `OCc1ccc(Cl)cc1Cl`, the Potency was “inactive”. `NS(=O)(=O)c1ccc(C(=O)O)cc1` was tested, and the Potency was “inactive”. In the case of `O=C(/C=C/c1ccc(O)c(O)c1)O[C@@H]1C[C@@](OC(=O)/C=C/c2ccc(O)c(O)c2)(C(=O)O)C[C@@H](O)[C@@H]1O`, the Potency was “inactive”. For `CN(C(=O)c1c(O)c2ccccc2n(C)c1=O)c1ccccc1`, the Potency was “inactive”. `CC(C)c1cc2c(cc1S(=O)(=O)O)[C@@]1(C)CCC[C@@](C)(C(=O)O)[C@@H]1CC2` was tested, and the Potency was “inactive”.
